According to PubChem BioAssay (NCI):
The panel holds about 79,000 compounds, 15% with a hit somewhere; the sample as a whole holds those more often. Unmarked numbers belong to inactive results. Active and inactive are the calls of the source. No stated cut-off is given here; in the data, active means growth inhibition above about 70%; inactive means the rest.

Legend:
[1] = NCI Yeast Anticancer Drug Screen. Data for the wt2 strain (AID 169); conditions: S. cerevisiae wt2 strain growth inhibition, active compounds read high
Procedure, shortened: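 The panel's yeast strains carry defined changes in DNA repair or cell cycle genes. Each strain is grown with compound, and growth loss is scored relative to vehicle.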

[2] = NCI Yeast Anticancer Drug Screen. Data for the mlh1 strain (AID 171);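 further: 0% = growth of vehicle-treated control cultures of the same strain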; conditions: S. cerevisiae mlh1 strain growth inhibition, active compounds read high
Procedure, shortened: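 Inhibition values reflect reduced yeast growth in the presence of compound, referenced to vehicle controls, using a strain chosen for its alteration in DNA repair or cell cycle control.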

[3] = NCI Yeast Anticancer Drug Screen. Data for the sgs1 strain (AID 173);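 further: 0% = growth of vehicle-only control cultures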; conditions: S. cerevisiae sgs1 mutant, active compounds read high
Procedure, shortened: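 Vehicle-treated cultures served as reference for growth inhibition of a yeast strain altered in DNA damage repair or cell cycle control after compound exposure.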

[4] = NCI Yeast Anticancer Drug Screen. Data for the mlh1 rad18 strain (AID 175); conditions: S. cerevisiae mlh1 rad18 strain growth inhibition, active compounds read high
Procedure, shortened: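 Inhibition values reflect reduced growth of mutant yeast versus vehicle-treated controls following compound exposure; the mutations affect DNA damage repair.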

[5] = NCI Yeast Anticancer Drug Screen. Data for the rad18 strain (AID 177); conditions: S. cerevisiae rad18 mutant growth inhibition, active compounds read high
Procedure, shortened: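 Steps: expose repair-mutant yeast to compound; measure growth; express as inhibition relative to vehicle control.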

[6] = NCI Yeast Anticancer Drug Screen. Data for the rad52 strain (AID 147);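 further: 0% = growth of vehicle-treated control cultures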; conditions: S. cerevisiae rad52 mutant growth inhibition, active compounds read high
Procedure, shortened: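 Inhibition of yeast growth, referenced to vehicle controls, was the measured output for a strain with defective DNA damage repair.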

[7] = NCI Yeast Anticancer Drug Screen. Data for the wt1 strain (AID 149);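 further: 0% = growth of vehicle-treated wt1 cultures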; conditions: S. cerevisiae wt1 strain (SPY 50644) growth inhibition, active compounds read high
Procedure, shortened: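 Each compound is tested on wt1 yeast and the loss of growth versus vehicle gives the inhibition value.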

[8] = NCI Yeast Anticancer Drug Screen. Data for the rad50EPP+ strain (AID 151);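 further: 0% = growth of vehicle-treated control cultures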; conditions: S. cerevisiae rad50 mutant strain, active compounds read high
Procedure, shortened: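 Genetically defined yeast (rad50EPP+, DNA damage repair alteration) is grown with compound, and inhibition of growth is expressed relative to vehicle-treated controls.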

[9] = NCI Yeast Anticancer Drug Screen. Data for the mgt1 strain (AID 153); conditions: S. cerevisiae mgt1 mutant growth inhibition, active compounds read high
Procedure, shortened: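 In the mgt1 strain, test compounds were added and growth inhibition was determined relative to vehicle-treated controls.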

[10] = NCI Yeast Anticancer Drug Screen. Data for the rad50 strain (AID 155);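 further: 0% = growth of vehicle-only cultures of the same strain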; conditions: S. cerevisiae rad50 strain growth inhibition, active compounds read high
Procedure, shortened: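 Vehicle-treated cultures provide the reference for the growth inhibition reported for compound-exposed, repair-deficient yeast.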

[11] = NCI Yeast Anticancer Drug Screen. Data for the mec2-1 strain (AID 157); conditions: S. cerevisiae mec2-1 strain, active compounds read high
Procedure, shortened: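 Each compound was tested on mec2-1 yeast, a strain altered in DNA damage repair or cell cycle control. Growth inhibition is reported relative to vehicle.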

[12] = NCI Yeast Anticancer Drug Screen. Data for the rad14 strain (AID 159);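 further: 0% = growth of vehicle-treated control cultures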; conditions: S. cerevisiae rad14 strain growth inhibition, active compounds read high
Procedure, shortened: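 Inhibition of growth is reported for a repair-deficient yeast mutant following compound treatment, calculated relative to cultures that received vehicle.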

[13] = NCI Yeast Anticancer Drug Screen. Data for the sgs1 mgt1 strain (AID 161);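 further: 0% = growth of cultures given vehicle only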; conditions: S. cerevisiae sgs1 mgt1 strain, active compounds read high
Procedure, shortened: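 Mutant yeast exposed to compound; growth scored against vehicle-only wells.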

[14] = NCI Yeast Anticancer Drug Screen. Data for the CLN2oe strain (AID 163);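 further: 0% = growth of vehicle-only control cultures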; conditions: S. cerevisiae CLN2oe strain, active compounds read high
Procedure, shortened: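 First, the altered yeast strain was treated with each compound; second, its growth was measured; finally, inhibition was derived by comparison with vehicle controls.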

[15] = NCI Yeast Anticancer Drug Screen. Data for the cln2 rad14 strain (AID 165);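 further: 0% = growth equal to vehicle treated cultures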; conditions: S. cerevisiae cln2 rad14 strain, active compounds read high
Procedure, shortened: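 Test compounds were added to cln2 rad14 yeast cultures; inhibition of growth was then determined by comparison with vehicle treatment.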

[16] = NCI Yeast Anticancer Drug Screen. Data for the bub3 strain (AID 167); conditions: S. cerevisiae bub3 mutant strain, active compounds read high
Procedure, shortened: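 Mutant yeast screening strain plus compound; vehicle-treated cultures serve as the 0% inhibition reference.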

[17] = at 5.0 µM (retest, dose inferred, filed as 0.5)
[18] = at 50.0 µM (retest, dose inferred, filed as 5.0)

COc1ccc2c(c1)CCCC(Br)C2=O (stereo unspecified)
growth inhibition ([1]; at 1.2 µM): -41% | growth inhibition ([1]; at 3.7 µM): -53% | growth inhibition ([1]; at 11.0 µM): -22% | growth inhibition ([1]; at 33.0 µM): 60% | growth inhibition ([1]; at 100.0 µM): 98% (active) | growth inhibition ([2]; at 1.2 µM): 26% | growth inhibition ([2]; at 3.7 µM): 23% | growth inhibition ([2]; at 11.0 µM): 36% | growth inhibition ([2]; at 33.0 µM): 78% (active) | growth inhibition ([2]; at 100.0 µM): 98% (active) | growth inhibition ([3]; at 1.2 µM): 34% | growth inhibition ([3]; at 3.7 µM): 43% | growth inhibition ([3]; at 11.0 µM): 35% | growth inhibition ([3]; at 33.0 µM): 74% (active) | growth inhibition ([3]; at 100.0 µM): 99% (active) | growth inhibition [4, 17]: 6% | growth inhibition [4, 18]: 73% (active) | growth inhibition ([4]; at 50.0 µM): 92.4% (active) | growth inhibition ([5]; at 1.2 µM): 32% | growth inhibition ([5]; at 3.7 µM): 45% | growth inhibition ([5]; at 11.0 µM): 54% | growth inhibition ([5]; at 33.0 µM): 87% (active) | growth inhibition ([5]; at 100.0 µM): 99% (active)

COc1ccc2nc3cccc([N+](=O)[O-])c3c(NCCNCCO)c2c1
growth inhibition ([6]; at 1.2 µM): 69% | growth inhibition ([6]; at 3.7 µM): 90% (active) | growth inhibition ([6]; at 11.0 µM): 95% (active) | growth inhibition ([6]; at 33.0 µM): 96% (active) | growth inhibition ([6]; at 100.0 µM): 96% (active) | growth inhibition ([7]; at 1.2 µM): -3% | growth inhibition ([7]; at 3.7 µM): 3% | growth inhibition ([7]; at 11.0 µM): 20% | growth inhibition ([7]; at 33.0 µM): 49% | growth inhibition ([7]; at 100.0 µM): 70% (active) | growth inhibition ([8]; at 1.2 µM): 2% | growth inhibition ([8]; at 3.7 µM): 18% | growth inhibition ([8]; at 11.0 µM): 61% | growth inhibition ([8]; at 33.0 µM): 92% (active) | growth inhibition ([8]; at 100.0 µM): 96% (active) | growth inhibition ([9]; at 1.2 µM): -2% | growth inhibition ([9]; at 3.7 µM): 1% | growth inhibition ([9]; at 11.0 µM): 23% | growth inhibition ([9]; at 33.0 µM): 69% | growth inhibition ([9]; at 100.0 µM): 75% (active) | growth inhibition ([10]; at 1.2 µM): 41% | growth inhibition ([10]; at 3.7 µM): 81% (active) | growth inhibition [10, 17]: 36% | growth inhibition ([10]; at 11.0 µM): 93% (active) | growth inhibition ([10]; at 33.0 µM): 94% (active) | growth inhibition [10, 18]: 98% (active) | growth inhibition ([10]; at 50.0 µM): 85% (active) | growth inhibition ([10]; at 100.0 µM): 95% (active) | growth inhibition ([11]; at 1.2 µM): 17% | growth inhibition ([11]; at 3.7 µM): 75% (active) | growth inhibition [11, 17]: 1% | growth inhibition ([11]; at 11.0 µM): 95% (active) | growth inhibition ([11]; at 33.0 µM): 96% (active) | growth inhibition [11, 18]: 96% (active) | growth inhibition ([11]; at 50.0 µM): 89.3% (active) | growth inhibition ([11]; at 100.0 µM): 97% (active) | growth inhibition ([12]; at 1.2 µM): 90% (active) | growth inhibition ([12]; at 3.7 µM): 97% (active) | growth inhibition ([12]; at 11.0 µM): 99% (active) | growth inhibition ([12]; at 33.0 µM): 99% (active) | growth inhibition ([12]; at 100.0 µM): 98% (active) | growth inhibition [13, 17]: 78% (active) | growth inhibition [13, 18]: 94% (active) | growth inhibition ([13]; at 50.0 µM): 78.2% (active) | growth inhibition ([14]; at 1.2 µM): -5% | growth inhibition ([14]; at 3.7 µM): -8% | growth inhibition ([14]; at 11.0 µM): -5% | growth inhibition ([14]; at 33.0 µM): 32% | growth inhibition ([14]; at 100.0 µM): 90% (active) | growth inhibition [15, 17]: 81% (active) | growth inhibition [15, 18]: 98% (active) | growth inhibition ([15]; at 50.0 µM): 86.8% (active) | growth inhibition ([16]; at 1.2 µM): -11% | growth inhibition ([16]; at 3.7 µM): -17% | growth inhibition [16, 17]: -31% | growth inhibition ([16]; at 11.0 µM): -11% | growth inhibition ([16]; at 33.0 µM): 36% | growth inhibition [16, 18]: 90% (active) | growth inhibition ([16]; at 50.0 µM): 67.7% | growth inhibition ([16]; at 100.0 µM): 96% (active) | growth inhibition ([1]; at 1.2 µM): -2% | growth inhibition ([1]; at 3.7 µM): -1% | growth inhibition ([1]; at 11.0 µM): 4% | growth inhibition ([1]; at 33.0 µM): 35% | growth inhibition ([1]; at 100.0 µM): 94% (active) | growth inhibition ([2]; at 1.2 µM): 1% | growth inhibition ([2]; at 3.7 µM): 21% | growth inhibition ([2]; at 11.0 µM): 50% | growth inhibition ([2]; at 33.0 µM): 80% (active) | growth inhibition ([2]; at 100.0 µM): 88% (active) | growth inhibition ([3]; at 1.2 µM): 80% (active) | growth inhibition ([3]; at 3.7 µM): 89% (active) | growth inhibition ([3]; at 11.0 µM): 93% (active) | growth inhibition ([3]; at 33.0 µM): 95% (active) | growth inhibition ([3]; at 100.0 µM): 95% (active) | growth inhibition [4, 17]: 67% | growth inhibition [4, 18]: 98% (active) | growth inhibition ([4]; at 50.0 µM): 78.2% (active) | growth inhibition ([5]; at 1.2 µM): 95% (active) | growth inhibition ([5]; at 3.7 µM): 96% (active) | growth inhibition ([5]; at 11.0 µM): 96% (active) | growth inhibition ([5]; at 33.0 µM): 95% (active) | growth inhibition ([5]; at 100.0 µM): 95% (active)
